# In the supplement of paper PMC9135407:
# Values joined by “and” are separate entries in the source; they are usually repeats but may differ in a detail not shown here. Equal values may be shown once. Where a name gives a salt, the structure may show the parent alone. The campaign covered roughly 5,800 compounds. About 620 (11%) showed activity. The full list was thinned out, with actives kept by preference. Unmarked numbers belong to inactive results.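 The calls were made as follows: active = score above a cut-off or among the top three wells of a plate; in these data no inactive exceeds 0.85.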
# Tested on: primary human hepatic stellate cells (donor 1)
# Assay: scaled lipid accumulation score (0 = DMSO-like, 1 = nortriptyline-like); higher = stronger HSC inactivation (lipid re-accumulation), active = hit call of the paper
# Conditions: 48 h
# [1] = library stock concentration: 80 uM
# [2] = library stock concentration: 400 uM
# [3] = library stock concentration: 1 mM
# [4] = library stock concentration: 2 mM
# [5] = library stock concentration: 10 mM
# [6] = library stock concentration: 3.33 mM
smiles,measurement,setting,value
COc1cc2c(cc1OC)-c1[nH]nc(Nc3cccc(F)c3)c1C2,scaled lipid accumulation score,[1],≤ -0.001
same,scaled lipid accumulation score,[2],≤ -0.001
same,scaled lipid accumulation score,[3],≤ 0
same,scaled lipid accumulation score,[4],0.073
same,scaled lipid accumulation score,[5],0.232
COc1cc2c(cc1OC)-c1[nH]nc(Nc3cccc(F)c3)c1C2 [PDGF Receptor Tyrosine Kinase Inhibitor IV],scaled lipid accumulation score,[6],0.044
O[C@H]1[C@H](O)[C@@H](O)[C@@H]2O[C@@H]2[C@@H]1O (racemic) [Conduritol b epoxide],scaled lipid accumulation score,library stock concentration: 12.3 mM,≤ 0
Cc1cc(O)c(C=O)c2c1C(=O)Oc1c(C)c(O)c3c(c1O2)C(O)OC3=O (centres undefined) [Norstictic acid],scaled lipid accumulation score,[5],≤ 0
CN(CC[C@@H](Oc1ccc(C(F)(F)F)cc1)c1ccccc1)CC(=O)[O-].[Li+],scaled lipid accumulation score,[5],0.149
CNCCC(Oc1ccc(C(F)(F)F)cc1)c1ccccc1 (centres undefined) [Fluoxetine],scaled lipid accumulation score,[5],0.637
CNCCC(Oc1ccc(C(F)(F)F)cc1)c1ccccc1 (centres undefined) [Fluoxetine hydrochloride],scaled lipid accumulation score,[5],0.09
CNCC[C@H](Oc1ccc(C(F)(F)F)cc1)c1ccccc1 [S-(+)-Fluoxetine hydrochloride],scaled lipid accumulation score,[5],0.403
CNCCC(Oc1ccc(C(F)(F)F)cc1)c1ccccc1.Cl (centres undefined) [Fluoxetine hydrochloride],scaled lipid accumulation score,,1.05 (active)
CN(CC[C@@H](Oc1ccc(-c2ccccc2)cc1)c1ccc(F)cc1)CC(=O)O [ALX 5407 hydrochloride],scaled lipid accumulation score,[5],≤ -0.006
O=C(NCc1ccncc1)C12CC3CC(C1)CC(c1ccc(Cl)cc1)(C3)C2,scaled lipid accumulation score,library stock concentration: 13.1 mM,0.27
C[C@H](N[C@@H](CCc1ccccc1)C(=O)O)C(=O)N1Cc2ccccc2C[C@H]1C(=O)O,scaled lipid accumulation score,[5],≤ 0
Cc1[nH]c(/C=C2\C(=O)Nc3ccc(S(=O)(=O)N(C)c4cccc(Cl)c4)cc32)c(C)c1C(=O)N1CCN(C)CC1 [Met Kinase Inhibitor],scaled lipid accumulation score,[6],1.38 (active)
Cc1[nH]c(/C=C2\C(=O)Nc3ccc(S(=O)(=O)N(C)c4cccc(Cl)c4)cc32)c(C)c1C(=O)N1CCN(C)CC1,scaled lipid accumulation score,[1],0.129
same,scaled lipid accumulation score,[2],0.261
CN1CCN(C(=O)c2cc3cc(Cl)ccc3[nH]2)CC1,scaled lipid accumulation score,[6],0.053
same,scaled lipid accumulation score,[5],0.452
Cc1[nH]c(C=C2C(=O)Nc3ccc(S(=O)(=O)N(C)c4cccc(Cl)c4)cc32)c(C)c1C(=O)N1CCN(C)CC1,scaled lipid accumulation score,[6],1.39 (active)
same,scaled lipid accumulation score,[5],1.27 (active)
CN1CCCN(C(=O)c2cccc(-c3ccc(/C=C4/C(=O)Nc5ccc(Cl)cc54)o3)c2)CC1,scaled lipid accumulation score,[6],0.657
same,scaled lipid accumulation score,[5],≤ -0.001
Cc1[nH]c(/C=C2/C(=O)Nc3ccc(S(=O)(=O)N(C)c4cccc(Cl)c4)cc32)c(C)c1C(=O)N1CCN(C)CC1,scaled lipid accumulation score,[4],0.927 (active)
same,scaled lipid accumulation score,[5],1.14 (active)
Cc1[nH]c(/C=C2\C(=O)Nc3ccc(S(=O)(=O)Cc4c(Cl)cccc4Cl)cc32)c(C)c1C(=O)N1CCC[C@@H]1CN1CCCC1 [listing 1 of 2 here],scaled lipid accumulation score,[1],1.15 (active)
same,scaled lipid accumulation score,[2],1.16 (active)
same,scaled lipid accumulation score,[4],1.16 (active)
"O=C1Nc2ccc(Cl)cc2/C1=C/c1cc(Cl)c(O)c(Cl)c1 [PKR Inhibitor, Negative Control]",scaled lipid accumulation score,[6],≤ 0
O=C1Nc2ccc(Cl)cc2/C1=C/c1cc(Cl)c(O)c(Cl)c1,scaled lipid accumulation score,[1],≤ -0.001
same,scaled lipid accumulation score,[2],≤ -0.001
same,scaled lipid accumulation score,[4],≤ -0.001
same,scaled lipid accumulation score,[5],≤ -0.001
Cc1[nH]c(/C=C2\C(=O)Nc3ccc(S(=O)(=O)Cc4c(Cl)cccc4Cl)cc32)c(C)c1C(=O)N1CCC[C@@H]1CN1CCCC1 [listing 2 of 2 here],scaled lipid accumulation score,[6],0.429
same,scaled lipid accumulation score,[5],0.553 and 0.41 and 0.638
COC(=O)C[C@H](NC(=O)[C@H](C)NC(=O)[C@@H](NC(=O)OCc1ccccc1)C(C)C)C(=O)CF,scaled lipid accumulation score,library stock concentration: 10.7 mM,≤ -0.012
CC(=O)N[C@@H](CCC(N)=O)C(=O)O,scaled lipid accumulation score,[5],≤ 0
N#CC(c1ccnc(NCCc2cccnc2)n1)c1nc2ccccc2s1 (centres undefined) [JNK Inhibitor V],scaled lipid accumulation score,[6],0.329
N#CC(c1ccnc(NCCc2cccnc2)n1)c1nc2ccccc2s1 (centres undefined),scaled lipid accumulation score,[1],≤ 0
same,scaled lipid accumulation score,[2],≤ 0
same,scaled lipid accumulation score,[4],0.058
same,scaled lipid accumulation score,[5],0.62
CC(=O)NCCCCCCNC(C)=O,scaled lipid accumulation score,[5],≤ 0
COc1cc2c(cc1O)[C@@H](Cc1ccc(O)cc1)[N+](C)(C)CC2 [Magnocurarine iodide],scaled lipid accumulation score,[5],0.116
CCOCC(O)COc1ccc(NC(=O)CC[S+](C)C)cc1 (centres undefined) [Suplatast tosylate],scaled lipid accumulation score,[5],≤ -0.001
CCOCC(O)COc1ccc(NC(=O)CC[S+](C)C)cc1 (centres undefined) [Suplatast Tosylate],scaled lipid accumulation score,[6],≤ 0
same,scaled lipid accumulation score,[5],≤ 0
NC1=NCC2c3ccccc3Cc3ccccc3N12 (centres undefined) [Epinastine HCl],scaled lipid accumulation score,[6],≤ 0
same,scaled lipid accumulation score,[5],0.038
NC1=NCC2c3ccccc3Cc3ccccc3N12 (centres undefined) [Epinastine hydrochloride],scaled lipid accumulation score,[5],0.592
CCOC(=O)C(Cc1ccc(O)cc1)NC(C)=O (centres undefined) [Acetyl tyrosine ethyl ester],scaled lipid accumulation score,[5],≤ 0
CCCCC/C=C/C/C=C/CCCCCCCC(=O)O [Linoelaidic Acid],scaled lipid accumulation score,[3],0.006
CC(=O)[C@H]1CC[C@H]2[C@@H]3CC=C4C[C@@H](O)CC[C@]4(C)[C@H]3CC[C@]12C [Pregnenolone],scaled lipid accumulation score,,0.084
same,scaled lipid accumulation score,[6],≤ 0
same,scaled lipid accumulation score,library stock concentration: 6.3 mM,≤ 0
same,scaled lipid accumulation score,[5],≤ 0
C[C@]12CC[C@H](O)CC1=CC[C@@H]1[C@@H]2CC[C@]2(C)C(n3cnc4ccccc43)=CC[C@@H]12 [Galeterone],scaled lipid accumulation score,[6],0.137
C[C@]12CC[C@H](O)CC1=CCC1C2CC[C@]2(C)C(n3cnc4ccccc43)=CCC12 (some centres undefined) [Galeterone],scaled lipid accumulation score,[5],1.27 (active)
N[C@@H](Cc1ccc(O)c([N+](=O)[O-])c1)C(=O)O [Nitrotyrosine],scaled lipid accumulation score,[3],0.016
CC(C)NCCCn1c(Sc2cc3c(cc2I)OCO3)nc2c(N)ncnc21 [listing 1 of 2 here],scaled lipid accumulation score,[5],0.881 (active)
CC(C)NCCCn1c(Sc2cc3c(cc2I)OCO3)nc2c(N)ncnc21 [listing 2 of 2 here],scaled lipid accumulation score,[6],0.728
O=C(CCc1ccc(O)c(O)c1)N[C@@H](CC(=O)OCc1ccccc1)C(=O)OCc1ccccc1,scaled lipid accumulation score,[3],≤ 0
NC1CCN(c2cccc(Cl)n2)CC1,scaled lipid accumulation score,[5],0.62 and 0.499
COCCOc1ccc2c(c1)ncn2-c1ccc2cccc(N3CCC(N)CC3)c2n1 [listing 1 of 2 here],scaled lipid accumulation score,[1],≤ 0
same,scaled lipid accumulation score,[2],0.202
same,scaled lipid accumulation score,[4],0.523
same,scaled lipid accumulation score,[6],0.785
same,scaled lipid accumulation score,[5],0.832
COCCOc1ccc2c(c1)ncn2-c1ccc2cccc(N3CCC(N)CC3)c2n1 [listing 2 of 2 here],scaled lipid accumulation score,[5],0.937 (active)
CC1(COc2ccc3c(c2)ncn3-c2ccc3cccc(N4CCC(N)CC4)c3n2)COC1 [listing 1 of 2 here],scaled lipid accumulation score,[6],0.869 (active)
CC1(COc2ccc3c(c2)ncn3-c2ccc3cccc(N4CCC(N)CC4)c3n2)COC1 [listing 2 of 2 here],scaled lipid accumulation score,[5],0.404
COc1c2c(nc3ccccc13)OC(C(C)(O)CO)C2 (centres undefined) [Dubinidine],scaled lipid accumulation score,,≤ 0
O=C(O)CCCC=CCC1C(O)CC(O)C1C=CC(O)COc1cccc(C(F)(F)F)c1 [15(S)-Fluprostenol],scaled lipid accumulation score,[3],≤ 0
CCCCCCCCC=CCCCCCCCCOCCOP(=O)([O-])OCC[N+](C)(C)C [Oleyloxyethyl Phosphorylcholine],scaled lipid accumulation score,[3],≤ 0
CC/C=C\C/C=C\C/C=C\C/C=C\CCCCCCC(=O)OCC [.omega.-3 Arachidonic Acid ethyl ester],scaled lipid accumulation score,[3],≤ 0
CCCCCCCCCCCCCCCCCCCCCCCCC(=O)OC [Pentacosanoic Acid methyl ester],scaled lipid accumulation score,[3],≤ 0
CCCc1cc(C(=O)c2ccc(-c3ccccc3)cc2)ccc1OCCCN1CCCc2c(OC(C)(C)C(=O)O)cccc21,scaled lipid accumulation score,[3],≤ 0
CCCCCCCCC=CCCCCCCCCCCCC(N)=O [13-Docosenamide],scaled lipid accumulation score,[3],≤ 0
[O-][n+]1cccc(CO)c1,scaled lipid accumulation score,[5],≤ 0
CCCCC/C=C\C/C=C\C/C=C\C/C=C\CCCC(=O)OC(CO)CO [2-Arachidonoylglycerol],scaled lipid accumulation score,[3],0.011
CCCCC/C=C\C/C=C\C/C=C\C/C=C\CCCC(=O)OC(CO)CO [2-Arachidonoyl Glycerol],scaled lipid accumulation score,[3],≤ 0
CCCCCCCCCCCCCCCCn1cc[n+](Cc2ccccc2)c1C,scaled lipid accumulation score,[1],≤ -0.001
same,scaled lipid accumulation score,[2],≤ -0.001
same,scaled lipid accumulation score,[4],≤ -0.001
same,scaled lipid accumulation score,[5],0.213 and 0.435
CCCCCCCCCCCCCCCCn1cc[n+](Cc2ccccc2)c1C.[I-],scaled lipid accumulation score,[6],0.92 (active)
CCCCCCCCCCCCC[N+](C)(C)Cc1ccccc1 [Benzalkonium chloride],scaled lipid accumulation score,[5],0.182
"CCCCCCCCCCCCCCCCn1cc[n+](Cc2ccccc2)c1C [eEF-2 Kinase Inhibitor, NH125]",scaled lipid accumulation score,[6],0.247
CC/C=C\C/C=C\C/C=C\CCCCCCCC(=O)N[C@@H](Cc1ccc(O)cc1)C(=O)O [N-(.alpha.-Linolenoyl) Tyrosine],scaled lipid accumulation score,[3],≤ 0
"CCCCC/C=C\C=C\CCCCCCCCC(=O)O [10(E),12(Z)-Conjugated Linoleic Acid]",scaled lipid accumulation score,[3],0.069
CCC=CCC=CCC=CCC=CCCCCC(=O)OCC [Stearidonic Acid ethyl ester],scaled lipid accumulation score,[3],≤ 0
CC(=O)N[C@@H](CSC/C=C(\C)CC/C=C(\C)CC/C=C(\C)CCC=C(C)C)C(=O)O [N-acetyl-S-geranylgeranyl-L-Cysteine],scaled lipid accumulation score,[3],≤ 0 and ≤ -0.021
